Reference: PubChem BioAssay (NCI)
This is part of a sample that, as a whole, favours compounds with a hit. Of some 79,000 tested, about 15% had one in any assay. Values without a mark were called inactive. The source made the active and inactive calls. No stated cut-off is given here; in the data, active means growth inhibition above about 70%; inactive means the rest.

Columns and labels:
[1] = NCI Yeast Anticancer Drug Screen. Data for the rad50 strain (AID 155);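 further: 0% = growth of vehicle-only cultures of the same strain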; conditions: S. cerevisiae rad50 strain growth inhibition; at 50.0 µM; stronger effect = higher value
In short: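 Vehicle-treated cultures provide the reference for the growth inhibition reported for compound-exposed, repair-deficient yeast.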

[2] = NCI Yeast Anticancer Drug Screen. Data for the mec2-1 strain (AID 157); conditions: S. cerevisiae mec2-1 strain, at 50.0 µM, stronger effect = higher value
In short: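 Compounds were applied to mec2-1 yeast cells. Their growth was then compared with that of vehicle-treated cultures to give growth inhibition.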

[3] = NCI Yeast Anticancer Drug Screen. Data for the sgs1 mgt1 strain (AID 161);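 further: 0% = growth of cultures given vehicle only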; conditions: S. cerevisiae sgs1 mgt1 strain, at 50.0 µM, stronger effect = higher value
In short: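 Growth of a repair-deficient yeast mutant was monitored after compound treatment and expressed as inhibition relative to vehicle-treated cultures.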

[4] = NCI Yeast Anticancer Drug Screen. Data for the cln2 rad14 strain (AID 165);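 further: 0% = growth equal to vehicle treated cultures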; conditions: S. cerevisiae cln2 rad14 strain, at 50.0 µM, stronger effect = higher value
In short: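 Strain: cln2 rad14 yeast, altered in cell cycle control and DNA damage repair. Read-out: growth inhibition vs vehicle.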

[5] = NCI Yeast Anticancer Drug Screen. Data for the bub3 strain (AID 167); conditions: S. cerevisiae bub3 mutant strain, at 50.0 µM, stronger effect = higher value
In short: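 Mutant yeast screening strain plus compound; vehicle-treated cultures serve as the 0% inhibition reference.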

[6] = NCI Yeast Anticancer Drug Screen. Data for the mlh1 rad18 strain (AID 175); conditions: S. cerevisiae mlh1 rad18 strain growth inhibition; at 50.0 µM; stronger effect = higher value
In short: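 A repair-deficient yeast strain is exposed to test compound, and growth is scored relative to vehicle-treated controls.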

| Structure (SMILES) | growth inhibition [1] | growth inhibition [2] | growth inhibition [3] | growth inhibition [4] | growth inhibition [5] | growth inhibition [6] |
| --- | --- | --- | --- | --- | --- | --- |
| CC(CC(=O)O)C1(C)C2CCCCC2C2CCCCC21 (stereo not given) | -6.2% | -9.6% | 5.75% | -13.3% | -4.15% | -2.8% |
| CCCCN(CCO)CCO | -4.95% | -8.45% | 9.3% | 14.8% | 9.4% | 2.75% |
| CC(=O)OCCOCNC(=S)N/N=C/c1cc([N+](=O)[O-])ccc1O | 25.9% | -2.75% | 15.6% | 42% | 10.7% | -0.05% |
| Cc1cc2c(c3oc(C4(C)OC4C4OC4C)cc(=O)c13)C(=O)c1c(O)c(C3CC(C)(N(C)C)C(O)C(C)O3)cc(C3CC(N(C)C)C(O)C(C)O3)c1C2=O (stereo not given) | 88.6% (active) | 92.2% (active) | 90.7% (active) | 88.8% (active) | 89.2% (active) | 87.5% (active) |
| COc1ccc(-n2cnc3[nH]ncc3c2=O)cc1 | 1.7% | 0.75% | 0.05% | -0.85% | 12.3% | -2.95% |
| CCOC(=O)C(CN(CC)CC)c1ccccc1 (stereo not given) | -1.15% | -6.35% | -3.25% | 1.8% | 1.95% | 10.3% |
| O=C(O)c1ccc2c(c1)C(=O)c1c(c(O)c3ccccc3c1O)C2=O | 9.25% | 6.25% | 9.6% | -11.7% | 12.3% | -8.55% |
| Clc1nc(Cl)c2ncnc(Cl)c2n1 | -34.5% | 16.1% | -23.2% | -11.4% | -3.7% | -5.7% |
| CCN(CC)CCCn1cnc2ncccc2c1=O | -12.3% | -5.7% | 8.8% | 21% | -9.2% | -3.3% |
| COC(=O)c1cc(NS(=O)(=O)c2ccc(N)cc2)cc(C(=O)OC)c1 | -12.6% | -24.2% | -7.5% | 4.7% | -14.8% | -24.6% |
| CC(c1ccccc1)C1(C)NC(=O)NC1=O (stereo not given) | -12.4% | -24.7% | -2.1% | -4.1% | 6.55% | -10.1% |
| COc1ccc2nccc(C(=O)CCC3CCN(C(=O)c4ccc([N+](=O)[O-])cc4)CC3C(CBr)CCBr)c2c1 (stereo not given) | 16.7% | 6.35% | 26.6% | -1.85% | 6.2% | 34.2% |
| CCCCNCCOC(=O)c1ccc(N)cc1 | 2.9% | 2% | 1.9% | 16.4% | 10.1% | 12.1% |
| CC(=O)C(=CC=C(c1ccc(N(C)C)cc1)c1ccc(N(C)C)cc1)C(C)=O | -45.3% | -8.55% | 9.5% | -14.8% | 12.7% | -13.6% |
| COc1ccc2c(c1)CCC1=C2CCC(C(=O)O)C1(C)C(=O)O (stereo not given) | 1.9% | -3% | 9.25% | 4.15% | -4.25% | -25.4% |
| N#CC1C=CN(Cc2ccccc2)C=C1C(=O)c1ccccc1 (stereo not given) | -1.5% | -3.9% | -5.85% | 2.55% | 7.6% | 5.2% |
| CCOC(=O)c1ccc(C#N)cc1 | -8% | -57.3% | -11.2% | -7.6% | -15.7% | 5.45% |
| CN(C)c1ccc(/[N+]([O-])=C/C=C/C=[N+](/[O-])c2ccc(N(C)C)cc2)cc1 | -1.35% | 3.8% | 1.55% | -28.6% | 13.2% | -14.6% |
| CC(C)(C)NCC1CCCC1 | 0.55% | -1.5% | 2.4% | -22.9% | -11.4% | -3.8% |
| CN(C)CCSC(=Nc1ccccc1)N1CCCCC1 | -32.8% | 1.7% | -9.5% | 30.9% | 8.15% | -9.6% |

| Structure (SMILES) | growth inhibition [1] | growth inhibition [2] | growth inhibition [3] | growth inhibition [4] | growth inhibition [5] | growth inhibition [6] |
| --- | --- | --- | --- | --- | --- | --- |
| Cn1nc(-c2ccccc2)c(C(=O)/C=C/c2ccccc2)c(N2CCCC2)c1=O | -22.1% | -11.2% | 3.2% | -4.15% | -21.1% | -19.2% |
| CN(C)Cc1cc(CN(C)C)cc(CN(C)C)c1 | 0.3% | 15.8% | 3.45% | -22.9% | -11.2% | -19.8% |
| O=S1(=O)C=C(N2CCCCC2)c2ccccc21 | 2.65% | 2.05% | -4% | -13.3% | -52% | 11.8% |
| Brc1cncc(Br)c1 | 31.9% | -9.35% | -13.3% | -2.1% | -12.2% | 1.4% |
| Nc1nc(-c2ccccc2)cc2ccccc12 | 0.55% | -12.7% | 1.65% | -18.7% | -13.2% | 18.1% |
| Ic1ccc(N=Cc2cccs2)cc1 | 5.1% | -1.85% | 21.6% | 6.8% | 10.8% | 21.8% |
| Cc1cccc(CNc2ncnc3[nH]ncc23)c1 | -15% | -30.8% | -24.8% | -12.6% | -36.1% | 3.15% |
| CCCCC(CCc1ccccc1)C(=O)NCC (stereo not given) | -5.1% | -11.6% | -18.4% | -11% | -12.3% | 5.1% |
| COC(=O)C1=C(C(=O)OC)C2(CCCCCC2=O)OC1=O (stereo not given) | -0.65% | 5.45% | -12.8% | 8.9% | 3.85% | -8.25% |
| Nc1ccc(Sc2nnc(N)s2)cc1 | -26% | -16.6% | -53.1% | 6.8% | -31.4% | -47.5% |
| COc1ccccc1-c1cc(=O)c2cc(C)cnc2[nH]1 | 5.6% | 5.5% | -0.5% | -30.9% | 4.65% | 13.9% |
| O=[N+]([O-])c1cccc(S/N=C/c2c(O)ccc3ccccc23)c1 | 98.5% (active) | 99.1% (active) | 99.2% (active) | 72.8% (active) | 98.5% (active) | 97.8% (active) |
| COc1ccc(-c2cc(-c3ccc(C)cc3)n(C3OC(COC(C)=O)C(OC(C)=O)C(OC(C)=O)C3OC(C)=O)c(=S)c2C#N)cc1 (stereo not given) | -10.6% | -11.2% | -10.3% | 16.9% | -2% | 4.4% |
| N#CNC(=NCC1CCCO1)Nc1cccnc1 (stereo not given) | 2.9% | -9.8% | -26.4% | -23.4% | 23.9% | -2.35% |
| CC1=C(C(=O)O)CCCO1 | -7.6% | 7.75% | 10.2% | -3% | -3.75% | 25.7% |
| C1=Cc2nc1c(-c1ccncc1)c1ccc([n-]1)c(-c1ccncc1)c1nc(c(-c3ccncc3)c3ccc([n-]3)c2-c2ccncc2)C=C1.[Zn+2] | -20.6% | -9.45% | -8.95% | 15.7% | 18.9% | -3.65% |
| COc1ccc(NC(=O)Oc2ccc3c(C)cc(=O)oc3c2)c(OC)c1 (tested in a mixture with another compound) | -3.7% | -6.2% | -22.6% | -19.7% | 1.8% | 12.3% |
| c1ccc([Si](c2ccccc2)(c2cccs2)c2cccs2)cc1 | -8.35% | 6.35% | 12.5% | 7.85% | 3.6% | 26% |
| COC(=O)c1nnn(-c2cccc(Cl)c2)c1C(=O)c1ccc(Cl)c(Cl)c1 | -6.55% | 5.55% | 7.5% | -5.25% | -8.9% | 11.8% |
| O=C1NC(=O)C(=Cc2cc3c(cc2Br)OCO3)C(=O)N1 | 32% | 30.9% | 40.7% | 7% | 41.9% | 25.9% |
